Measured values taken from PubChem BioAssay (Tox21).
Several values for one entry are separate records, joined by “and”; a condition that tells them apart may be missing. Equal values may be shown once. Results filed as inconclusive are left out. Activity calls are given as the source filed them. Unless noted, calls come from the whole dose curve; as a rule, active = well fitted curve in the direction sought with a large enough effect in the repeat runs; inconclusive = weak or mixed curves; inactive = no such curve, though single readings can be large; an effect the other way counts as inactive or inconclusive.

Key:
[1] = Caspase-3/7 induction in HepG2 cells by small molecules, qHTS assay (AID 1346978); note: nearly all actives have a fitted effect of over 15% in size; note: potency is the fitted concentration of half-maximal effect
Outline: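 Caspase-3/7 induction was measured by Caspase-Glo 3/7 luminescence (30 min, room temperature) after a 17 hr compound exposure of wild-type HepG2 cells seeded at 2,000 per well and pre-incubated 5 hr.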

[2] = Caspase-3/7 induction in CHO-K1 cells by small molecules, qHTS cell viability counter screen (AID 1346979); note: nearly all actives have a fitted effect of over 35% in size; note: potency is the fitted concentration of half-maximal effect
Outline: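 To flag cytotoxic compounds, treated CHO-K1 wild-type cells were given CellTiter-Fluor at 16hr and read fluorescently after 1hr at 37C; the caspase-3/7 luminescence was measured in these same wells.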

[3] = Caspase-3/7 induction in CHO-K1 cells by small molecules, qHTS assay (AID 1346980); note: nearly all actives have a fitted effect of over 15% in size
Outline: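 Luminescent Caspase-Glo 3/7 read (30min, room temperature) quantified apoptosis induction. Cells were wild-type CHO-K1, treated with compound for 17hr at 37 C and 5% CO2.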

[4] = Caspase-3/7 induction in HepG2 cells by small molecules, qHTS cell viability counter screen (AID 1346981); note: nearly all actives have a fitted effect of over 30% in size; note: potency is the fitted concentration of half-maximal effect
Outline: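 Multiplexed with the caspase-3/7 assay: HepG2 cells, 16 hr compound treatment, CellTiter-Fluor viability detection by fluorescence.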

[5] = target: Nuclear receptor subfamily 1 group I member 2 (Homo sapiens) (UniProt O75469); assay: Human pregnane X receptor (PXR) small molecule agonists, qHTS assay (AID 1346982); note: nearly all actives have a fitted effect of over 35% in size; note: potency is the fitted concentration of half-maximal effect
Outline: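 We seeded PXR-Luc HepG2 cells in assay medium containing 5% charcoal-stripped FBS, added compounds 5 hr later, incubated 24 hr, and read luminescence with ONE-Glo reagent.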

[6] = target: Acetylcholinesterase (Homo sapiens) (UniProt P22303); assay: Acetylcholinesterase (AChE) small molecule antagonists: colormetric cell-based qHTS assay (AID 1347395; calls by dose curve; note: nearly all actives have a fitted effect of over 30% in size)
Outline: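 Neuroblastoma line SH-SY5Y supplied the enzyme; cells were preincubated with compound for 30 min at 37 C and 5% CO2. Acetylthiocholine with DTNB was then added for 90 min at 37 C, and thiocholine was measured by colour.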

[7] = target: Acetylcholinesterase (Homo sapiens) (UniProt P22303); assay: Acetylcholinesterase (AChE) small molecule antagonists: enzyme-based qHTS assay (AID 1347397; calls by dose curve; note: nearly all actives have a fitted effect of over 55% in size); conditions: Potency: AChE enzyme activity inhibition
Outline: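 Absorbance-based detection of thiocholine with DTNB served as the read-out. Recombinant human AChE was exposed to compound for 30 min at RT before a 10 min RT incubation with acetylthiocholine.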

[8] = target: Nuclear receptor subfamily 1 group I member 2 (Rattus norvegicus) (UniProt Q9R1A7); assay: Rat pregnane X receptor (rPXR) activation by small molecules, qHTS assay (AID 1346983); conditions: rPXR luciferase reporter cells, One-Glo luminescence, 24 h; max activation: hits give high values; note: nearly all actives have a fitted effect of over 20% in size
Outline: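 Luminescent readout (One-Glo luciferase, 30 min room temperature) followed 24 hr compound treatment at 37 C of rPXR cells plated 2,000 per well and preincubated 5hr; qHTS format with compounds delivered in DMSO.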

[9] = target: Nuclear receptor subfamily 1 group I member 2 (Homo sapiens) (UniProt O75469); assay: CYP3A4 induction through human pregnane X receptor (PXR) by small molecules, qHTS assay (AID 1346984); note: nearly all actives have a fitted effect of over 40% in size
Outline: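 qHTS, concentration-response format: HepG2 DPX-2 line, PXR/CYP3A4-luc. Exposure 24 h, 37C. Substrate Luciferin-IPA 3uM final, 3 h. Detection One-Glo, 30 min RT.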

[10] = target: Nuclear receptor subfamily 1 group I member 2 (Homo sapiens) (UniProt O75469); assay: Human pregnane X receptor (PXR) activation by small molecules, qHTS assay (AID 1346985); note: nearly all actives have a fitted effect of over 40% in size
Outline: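 DPX-2 cells (HepG2 co-transfected with a PXR response element and a CYP3A4-promoter luciferase construct) were seeded at 2,000 per well, rested 5 hr at 37C, then exposed to DMSO-dissolved compounds for 24 hr. Activation was read as luciferase luminescence.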
% is set by controls: 0 for no effect and ±100 for the full control effect.

Chain of Nuclear receptor subfamily 1 group I member 2 (Rattus norvegicus) (Q9R1A7 whole entry, looked up): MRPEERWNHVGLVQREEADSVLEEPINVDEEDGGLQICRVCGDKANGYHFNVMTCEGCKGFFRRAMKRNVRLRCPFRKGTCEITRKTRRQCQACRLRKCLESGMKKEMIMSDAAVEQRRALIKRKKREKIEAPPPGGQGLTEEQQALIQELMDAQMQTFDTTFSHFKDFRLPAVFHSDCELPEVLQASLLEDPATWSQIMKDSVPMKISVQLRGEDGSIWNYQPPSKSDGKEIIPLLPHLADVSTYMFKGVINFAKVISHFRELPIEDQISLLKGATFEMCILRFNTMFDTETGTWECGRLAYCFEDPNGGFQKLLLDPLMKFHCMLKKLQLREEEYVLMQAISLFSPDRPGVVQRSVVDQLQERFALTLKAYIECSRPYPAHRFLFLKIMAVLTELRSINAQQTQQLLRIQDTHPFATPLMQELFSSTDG
Chain of Acetylcholinesterase (Homo sapiens) (P22303 whole entry, looked up): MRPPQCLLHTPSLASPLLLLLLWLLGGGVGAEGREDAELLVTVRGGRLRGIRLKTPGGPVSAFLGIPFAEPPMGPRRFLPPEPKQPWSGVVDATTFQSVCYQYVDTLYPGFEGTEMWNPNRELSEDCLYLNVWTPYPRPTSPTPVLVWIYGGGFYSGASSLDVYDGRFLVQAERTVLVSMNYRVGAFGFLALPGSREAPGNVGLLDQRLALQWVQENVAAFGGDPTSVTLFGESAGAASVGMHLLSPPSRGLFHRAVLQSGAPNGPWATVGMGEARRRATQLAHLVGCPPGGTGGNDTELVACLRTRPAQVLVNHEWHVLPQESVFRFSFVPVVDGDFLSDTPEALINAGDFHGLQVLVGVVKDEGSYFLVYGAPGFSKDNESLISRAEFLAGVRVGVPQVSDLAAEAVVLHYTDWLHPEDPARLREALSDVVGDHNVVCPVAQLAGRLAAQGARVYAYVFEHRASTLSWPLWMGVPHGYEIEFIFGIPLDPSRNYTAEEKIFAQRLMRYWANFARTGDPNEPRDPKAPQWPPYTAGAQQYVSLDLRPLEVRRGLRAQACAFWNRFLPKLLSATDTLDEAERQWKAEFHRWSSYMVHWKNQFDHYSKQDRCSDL
Chain of Nuclear receptor subfamily 1 group I member 2 (Homo sapiens) (O75469 whole entry, looked up): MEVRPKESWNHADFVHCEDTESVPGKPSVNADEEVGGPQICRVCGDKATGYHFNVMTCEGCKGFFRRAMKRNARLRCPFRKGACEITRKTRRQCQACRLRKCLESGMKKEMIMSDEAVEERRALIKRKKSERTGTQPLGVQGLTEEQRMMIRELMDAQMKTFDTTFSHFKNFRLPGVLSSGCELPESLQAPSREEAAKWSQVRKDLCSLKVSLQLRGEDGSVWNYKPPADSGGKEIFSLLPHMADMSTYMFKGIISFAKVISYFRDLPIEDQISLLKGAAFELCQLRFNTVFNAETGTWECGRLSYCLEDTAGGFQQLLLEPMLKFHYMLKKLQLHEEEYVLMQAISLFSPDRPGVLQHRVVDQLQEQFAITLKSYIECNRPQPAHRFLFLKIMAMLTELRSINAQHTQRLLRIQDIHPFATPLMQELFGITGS

BrCC(Br)c1ccccc1 (stereo not given)
inactive: Potency [1] | Potency [2] | Potency [3] | Potency [4] | Potency [5] | Potency [6] | Potency [7]

O=C1C=CC(=O)c2ccccc21
active: Potency [2] 5.45 µM | Potency [4] 61.1 µM
inactive: Potency [1] | Potency [3] | Potency [5] | Potency [6] | Potency [7]

FC(F)(F)c1cccc(C2=CCN(CCc3ccc4ccccc4c3)CC2)c1
inactive: Potency [1] | Potency [2] | Potency [3] | Potency [4] | Potency [5] | max activation [8] -2.77% | Potency [9] | Potency [10]

CCCCCCCCc1ccc(O)cc1
active: Potency [1] 43.5 µM

COc1cc(N)c(Cl)cc1C(=O)NC1CN2CCC1CC2 (stereo not given)
inactive: Potency [1] | Potency [2] | Potency [3] | Potency [4] | Potency [5] | max activation [8] -2.4% | Potency [9] | Potency [10]

CC(=O)[O-].CC(=O)[O-].[Hg+2]
inactive: Potency [1] | Potency [3]
active: Potency [2] 2.43 µM | Potency [4] 19.3 µM

C[C@H]1O[C@@H](O[C@H]2[C@@H](O)C[C@H](O[C@H]3[C@@H](O)C[C@H](O[C@H]4CC[C@@]5(C)[C@H](CC[C@@H]6[C@@H]5CC[C@]5(C)[C@@H](C7=CC(=O)OC7)CC[C@]65O)C4)O[C@@H]3C)O[C@@H]2C)C[C@H](O)[C@@H]1O
inactive: Potency [1] | Potency [2] | Potency [3] | Potency [4] | Potency [5] | Potency [10] | Potency [6] | Potency [7]

CC(C)CC(C)N (stereo not given)
inactive: Potency [1] | Potency [2] | Potency [3] | Potency [4] | Potency [5] | Potency [6] | Potency [7]

c1ccc(OCC2CO2)cc1 (stereo not given)
inactive: Potency [1] | Potency [2] | Potency [3]

Nc1c(Oc2ccccc2)cc(O)c2c1C(=O)c1ccccc1C2=O
active: Potency [2] 26.6 µM | Potency [4] 18.8 µM | Potency [5] 10.6 µM
inactive: Potency [1] | Potency [3] | Potency [6] | Potency [7]

CCCCCCCCCCCCCCCC[N+](C)(C)C
active: Potency [2] 26.3 µM and 48.6 µM and 29.8 µM | Potency [4] 68.6 µM
inactive: Potency [1] | Potency [3] | Potency [5] | max activation [8] -8.83% | Potency [9] | Potency [10]

O=C(Cl)c1ccc(Cl)cc1
inactive: Potency [1] | Potency [2] | Potency [3] | Potency [4] | Potency [5] | Potency [6] | Potency [7]
